From PubChem
Shown are actives, neighbours in structure and some others; about 19% of the full set was active somewhere.
uPA surface inh: inhibitors of cell surface uPA generation; cell surface uPA generation assay, qHTS; Potency, µM (highest dose often 38.3 µM), for the others: at the highest dose activity change, negative = inhibition, usual class: inhibitors; actives 0.31% (n = 330,000); AID 540303; active means well fitted inhibition curve with a large enough effect; inconclusive means small, poorly fitted or top-dose-only effect; inactive means no such curve, though single readings can be large or run the other way; tested in mouse RAW 264.7 cells; further: potency means the concentration at half of the fitted maximal effect; nearly all actives have a fitted effect of over 55% in size
HT1080NT lethal: kills 2HG-producing HT-1080-NT fibrosarcoma cells. AID 686970. Potency, µM (series often up to 46.1 µM), without a hit: at the highest dose activity, negative = less viability, hits mostly cytotoxic. actives 1.6% (n = 360,000). HT-1080-NT fibrosarcoma viability, CellTiter-Glo ATP luminescence, 48 h;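 further: NT is the 2HG producing partner of a matched IDH1 knockdown line; potency means the concentration at half of the fitted maximal effect; 0% = DMSO-treated cells and -100% = media-only wells without cells; nearly all actives have a fitted effect of over 55% in size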
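A 48-hour cytotoxicity screen used HT-1080-NT cells plated 2 hours before compound delivery. ATP-based CellTiter-Glo luminescence measured viability, normalized to DMSO and no-cell controls.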
HT1080 IDH1KD tx: kills HT-1080 cells with IDH1 knockdown; AID 686971; Potency, µM (titrated, usually from 46.1 µM), for the others: at the top dose activity, negative = toxicity, actives largely listed as cytotoxic; HT-1080 IDH1 knockdown viability, ATP luminescence, 48 h; actives 2% (n = 360,000);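 further: potency means the concentration at half of the fitted maximal effect; 0% = DMSO wells and -100% = cell-free medium wells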
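IDH1KD HT-1080 cells, 750/well, RPMI + 5% FBS; compound pinned after 2 h settling; 48 h, 37 °C; CellTiter-Glo luminescence; % activity normalised to DMSO and no-cell wells; curves fitted, classed by r2 and efficacy.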
IL1B secr inh: blocks inflammasome-driven IL-1 beta release; activity change, % at 57.5 µM; actives 4.7% (n = 360,000); THP-1 LPS/ATP IL-1B secretion, AlphaLISA, 16 h; active compounds read low; in the data active means activity change below about -50%; inconclusive means mostly about -30% to -49%
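Secreted IL-1B measured by AlphaLISA bead assay after 16 h compound exposure of THP-1 cells; compounds (final up to 57.5 uM) added 1 h before LPS (250 ng/mL) and ATP (1.25 mM) stimulation; lower signal means less secretion.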
TDP1 cell CPT: growth inhibition of DT40 Tdp1-/-;hTDP1 cells with camptothecin (screen for TDP1 inhibitors) | chicken DT40 Tdp1-/-;hTDP1 cells + 20 nM CPT, ATP luminescence, 48 h | Potency, µM (series often up to 46.2 µM), inactives show at the top dose activity change, negative = growth inhibition, usual class: inhibitors | actives 12% (n = 420,000) | AID 686979; further: potency means the concentration at half of the fitted maximal effect; nearly all actives have a fitted effect of over 55% in size
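Chicken DT40 Tdp1-/- cells stably complemented with human TDP1 were seeded at 400 cells/well in medium containing 20 nM camptothecin, exposed to pin-transferred compounds, and grown at 37 °C for at least 48 hr. Viability was read as ATP luminescence.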
TDP1 cell noCPT: qHTS for Inhibitors of human tyrosyl-DNA phosphodiesterase 1 (TDP1): qHTS in cells in absence of CPT | DT40 Tdp1-/- hTDP1 cells, no CPT, ATP luminescence, 48 h | Potency, µM (highest dose often 46.2 µM), for the others: top-dose activity change, negative = growth inhibition, usual class: inhibitors | actives 15% (n = 420,000) | AID 686978, 2013; further: potency means the concentration at half of the fitted maximal effect; nearly all actives have a fitted effect of over 55% in size
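Seeded 400 DT40-hTDP1 cells/well (vehicle DMSO, no 20 nM CPT); pinned compounds; ≥48 hr at 37 °C; CellTiter-Glo luminescence as viability measure.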
Starred values were filed as active, the others as inactive; ? = inconclusive; / = not tested or not shown; [ ] = dose if it differs, or a comment. Unless noted, the call rests on the fitted dose curve; in most records, active means well fitted curve in the direction sought with a large enough effect; inconclusive means small, poorly fitted or top-dose-only effect, or another doubt; inactive means no such curve, though single readings can be large; an effect the other way counts as inactive or inconclusive. Unless noted, on the % scale 0 is the no-effect control and ±100 the full control effect.

SMILES	uPA surface inh	HT1080NT lethal	HT1080 IDH1KD tx	IL1B secr inh	TDP1 cell CPT	TDP1 cell noCPT
NC1CCc2ccc([N+](=O)[O-])cc21 (configuration not stated)	/	/	/	/	-4%	?
C#Cc1ccc(NC(=O)C2(C)CCN2C(=O)C/C=C/c2ccccc2)cc1 (configuration not stated)	/	?	?	-10	16µM*	9.2µM*
COc1ccc(N(CC2CO2)S(=O)(=O)c2ccc(C)cc2)cc1 (configuration not stated)	1%	-15%	-18%	-18	?	?
CCn1c(=O)n(CC)c2cc(N3CCCC3)c(NC(=O)c3ccc(OC)c(Br)c3)cc21	-5%	-13%	0%	-4	16µM*	12µM*
O=C(N/N=C/c1ccccn1)c1ccc(Br)cc1	-8%	-21%	?	-105*	21µM*	15µM*
CC(C)COc1ccc(C(=O)N(CC(=O)Nc2ccccc2C(F)(F)F)Cc2ccco2)cc1	-2%	?	-28%	-72*	?	?
Cc1ccccc1CN1CC2=C(CCN(Cc3ccccc3)C2=O)N2CCN=C12	/	?	?	-17	0.58µM*	1.3µM*
CCc1ccc(NC(=O)C2CCCN(c3nnc(C)c4c(C)n(-c5ccccc5)nc34)C2)cc1 (configuration not stated)	/	/	/	/	?	9.2µM*
O=C(Nc1ccc2c(c1)OCCO2)C(c1ccccc1F)n1c(=O)c(-c2cc3ccccc3[nH]2)nc2ccccc21 (configuration not stated)	/	?	?	-8	15µM*	18µM*
Nc1ccc2nc(NC(=O)C3CCCCC3)sc2c1	-5%	-18%	-1%	?	?	-15%
CCC(=O)N1CCC(C)(C(=O)Nc2ccc(OC)c(OC)c2)C1 (configuration not stated)	/	14%	5%	36	-15%	-6%
CCOC(=O)/C=c1\s/c(=C\c2ccc(C(F)(F)F)cc2)c(=O)n1CC(=O)NCc1ccco1	-4%	2%	?	-24	?	?
CC1/C=C/C=C/C=C/C=C/C=C/C=C/C=C/C(OC2OC(C)C(O)C(N)C2O)CC2O[C@@](O)(CC(O)CC(O)C(O)CCC(O)CC(O)CC(=O)OC(C)[C@H](C)C1O)CC(O)C2C(=O)O (some centres not stated)	/	/	/	/	-1%	0%
CCN(C)C1CN(Cc2cn(CCCC(=O)OC)nn2)S(=O)(=O)C1 (configuration not stated)	/	24%	1%	48	-8%	-1%
Clc1ccccc1-c1nc(Nc2ccccc2)nc2ccc(Br)cc12	/	/	/	/	?	18µM*
O=C(Nc1ncccn1)c1ccc([N+](=O)[O-])cc1[N+](=O)[O-]	5%	0%	0%	0	?	?
COc1cccc(CCNC(=O)Cn2c(-c3cccs3)cc3ccccc32)c1	/	/	/	/	21µM*	?
Cc1cccc(CSc2ncc(Cl)c(C(=O)Nc3nnc(C)s3)n2)c1	/	/	/	/	-15%	-14%
CSc1ccccc1NC(=O)CN1CCN(c2ccccn2)CC1	-10%	0%	-11%	23	23µM*	?
Cc1ccc(NC(=O)CCc2ccc(C)o2)c(C)c1	-12%	-6%	-21%	0	?	-26%
CC(C)c1nn2c(=O)cc(COC(=O)c3cccc(NC(=O)c4cccs4)c3)nc2s1	/	/	/	/	-3%	-27%
CCOC(=O)/C=C/C(=O)Nc1ccc(S(=O)(=O)N2CCCCCC2)cc1	-6%	-25%	?	-88*	?	?
O=[N+]([O-])c1ccc(S(=O)(=O)NCC(c2cccnc2)N2CCOCC2)cc1 (configuration not stated)	12%	14%	0%	-2	-1%	-17%
CC(C)(C)c1ccc(C(=O)NCC2CCCN2S(=O)(=O)c2ccccc2)cc1 (configuration not stated)	3%	?	-14%	-57*	8.2µM*	12µM*
O=C(CN1C(=O)NC2(CCCCCCC2)C1=O)Nc1ccc(OC(F)F)cc1	-7%	-8%	-29%	-14	23µM*	18µM*
SMILES	uPA surface inh	HT1080NT lethal	HT1080 IDH1KD tx	IL1B secr inh	TDP1 cell CPT	TDP1 cell noCPT
Cc1cccc(NC2=NC(=S)N(c3cccc(C(=O)O)c3)C23CCCCC3)c1	-9%	-3%	2%	23	-6%	-5%
N#CCCN(C(=O)c1ccc2c(=O)n3c(nc2c1)CCCCC3)c1ccccc1	-1%	8%	18%	0	?	-10%
COc1cccc2sc3ccc(C#CC4(N)CCCCC4)cc3c(=O)c12	-29%	-15%	-14%	-61*	16µM*	15µM*
Cc1nn(-c2ccccc2)c2[nH]c(=O)c(CNc3ccc(N4CCOCC4)cc3)cc12	4%	-24%	?	-8	18µM*	18µM*
Cc1cc(Br)c(NC(=O)CN2CCCC2)c(Br)c1	1%	1%	15%	-18	-1%	-10%
COc1cc(C2Nc3cccc4cccc(c34)N2)cc(OC)c1OC(C)=O	16%	-1%	0%	-20	?	23µM*
CNC(=S)N(CCc1c(C)[nH]c2ccc(F)cc12)Cc1cccnc1	-13%	15%	-4%	8	-10%	-8%
CC1(C(=O)Nc2cccc(Oc3ccccc3)c2)Cc2c(-c3ccc4c(c3)OCO4)ccnc2O1 (configuration not stated)	/	?	?	80	?	13µM*
NC(=O)[C@@H]1CCCN1C(=O)CC1(c2cccc(F)c2)CC(=O)N(C2CCCC2)C1=O (some centres not stated)	/	/	/	/	1%[9.04 µM]	-6%
CC(=O)c1cccc(NC(=O)COc2ccc3oc(=O)cc(C)c3c2)c1	4%	1%	1%	-3	18µM*	?
COc1ccc(CNC(=O)c2cc(-c3ccc(C)c(C)c3)n[nH]2)cc1	/	/	/	/	?	16µM*
